Test results: PubChem BioAssay AID1986 (Sanford-Burnham Center for Chemical Genomics, 2009)
In all, about 290,000 compounds went through this assay and about 890 (0.31%) were called active. No stated cut-off is given here; in the data, active means inhibition mostly above about 52% (no sharp cut-off); inactive means mostly below about 76%. Shown is part of a subset that was picked to be rich in actives.

Experiment: cell-free HIV fusion peptide-binding blockers – biochemical, uHTS, fluorescence dequenching, primary screen (AID 1986)
Conditions: 30 min, stronger effect = higher value
[1] = measured here: repeat confirmation average inhibition, at 18.6 µM

CC(CCc1ccccc1)NC(=O)CSc1cccc[n+]1[O-] (configuration not stated)
inhibition (at 20 µM): 2.5% (inactive)

CCCOc1ccc2c(CC)cc(=O)oc2c1C
inhibition (at 20 µM): -0.2% (inactive)

Cc1cccn2c(=O)c(/C=C3\SC(=S)NC3=O)c(NCCCN3CCOCC3)nc12
inhibition (at 20 µM): 75.8% (inactive)
inhibition [1]: 7.4%

O=Cc1ccc(-c2cccc(C(=O)O)c2)o1
inhibition (at 20 µM): 2.4% (inactive)

CC(NCCc1ccc(S(N)(=O)=O)cc1)C(=O)NCCc1ccc(F)cc1 (configuration not stated)
inhibition (at 20 µM): 0.6% (inactive)

COc1ccc2nc(N3CCCCC3)c(/C=C3\SC(=S)NC3=O)cc2c1
inhibition (at 20 µM): 53.6% (active)

CCOc1cccc(C(=O)Nc2cccc(C(C)=O)c2)c1
inhibition (at 20 µM): -0.2% (inactive)

COc1cccc(C2C3CN(C)CC=C3C(C#N)=C(N)C2(C#N)C#N)c1OC (configuration not stated)
inhibition (at 20 µM): 149% (inactive)

Cc1cc(N2CCOCC2)n2nc(C(F)(F)F)c(-c3ccccc3)c2n1
inhibition (at 20 µM): 0.1% (inactive)

CCOC(=O)c1ccc(NC(=O)c2ccc(CN3CCOCC3)cc2)cc1
inhibition (at 20 µM): -0.8% (inactive)

C#CCN1C(=O)S/C(=C\c2ccc(-c3ccc(Cl)c(C(=O)O)c3)o2)C1=O
inhibition (at 20 µM): 18.9% (inactive)

CO/N=C(\c1nonc1N)N1CCN(c2ccc(Cl)cc2[N+](=O)[O-])CC1
inhibition (at 20 µM): -0.3% (inactive)

CCOC(=O)C1=C(O)/C(=C/c2ccc(-c3ccccc3C(=O)O)o2)SC1=Nc1ccc(OC)cc1
inhibition (at 20 µM): 51.8% (active)

COc1cc([N+](=O)[O-])ccc1NC(=O)NCc1ccccn1
inhibition (at 20 µM): -3.2% (inactive)

COc1cc(/C=N/N=C2/NC(=O)C(CC(=O)O)S2)ccc1OCc1ccc(Cl)cc1 (configuration not stated)
inhibition (at 20 µM): 51.8% (active)

COc1cc2ccccc2cc1C(=O)NC(=S)Nc1cc(C(=O)O)ccc1C
inhibition (at 20 µM): 51.6% (inactive)
inhibition [1]: -1.6%

CCOc1cc(/C=N\Nc2ccc([N+](=O)[O-])cc2)ccc1OCC(=O)Nc1ccc(C)c(C)c1
inhibition (at 20 µM): 88.4% (active)
inhibition [1]: 94.3%

CC(C)NC(=O)/C(C#N)=C\c1ccc(N(C)C)o1
inhibition (at 20 µM): 78.6% (active)
inhibition [1]: 59.9%

NC(=S)Nc1cc2ccccc2c2ccccc12
inhibition (at 20 µM): -2.7% (inactive)

CC(=O)N1C(=O)/C(=C2\SC(=S)N(NS(=O)(=O)c3ccc(C)cc3)C2=O)c2ccccc21
inhibition (at 20 µM): 55.6% (inactive)
inhibition [1]: -0.3%

CN(C(=O)COC(=O)CNC(=O)c1ccccc1Cl)c1ccccc1
inhibition (at 20 µM): -0.3% (inactive)

O=C(Nc1ccccc1C(=O)O)c1cccc(N2C(=O)c3ccccc3C2=O)c1
inhibition (at 20 µM): 2.5% (inactive)

O=C1NC(=Nc2ccc3ccccc3c2)S/C1=C/c1ccco1
inhibition (at 20 µM): 54.8% (active)

COc1ccc(O)c(C(=O)c2cnc3nc4ccccc4n3c2)c1
inhibition (at 20 µM): 28.4% (inactive)

CCOC(=O)c1cc2c(=O)n3cccc(C)c3nc2n(Cc2ccccc2Cl)c1=N
inhibition (at 20 µM): -3.9% (inactive)

Cc1ccc(C(=O)OCC(=O)N(C)C2CCS(=O)(=O)C2)cc1[N+](=O)[O-] (configuration not stated)
inhibition (at 20 µM): -0.5% (inactive)

Cc1cc(N2C(=O)C(O)=C(C(=O)c3ccco3)C2c2ccc([N+](=O)[O-])cc2)no1 (configuration not stated)
inhibition (at 20 µM): 1.4% (inactive)

O=S(=O)(O)c1cccc(N=Nc2c(O)ccc3ccccc23)c1
inhibition (at 20 µM): 10.9% (inactive)

CCOc1ccc(-n2cnnn2)cc1S(=O)(=O)NC1CC1
inhibition (at 20 µM): 0.2% (inactive)

Cc1ccc2nc(/C(C#N)=C/c3ccc(-c4ccccc4C(=O)O)o3)[nH]c2c1
inhibition (at 20 µM): 94.3% (active)
inhibition [1]: 63.8%

CC(C(=O)Nc1ccc(O)cc1C(=O)O)N1C(=O)/C(=C\c2cccs2)SC1=S (configuration not stated)
inhibition (at 20 µM): 50.1% (inactive)
inhibition [1]: 46.3%

CCOC(=O)/C(C#N)=C\c1ccc(N2CCN(C/C=C/c3ccccc3)CC2)cc1
inhibition (at 20 µM): 117% (active)

CCOC(=O)C1=C(O)/C(=C/c2cc(OC)c(OC)c(OC)c2)SC1=Nc1ccc(OC)cc1
inhibition (at 20 µM): -0.4% (inactive)

NC1=CC(=O)c2cccc3cccc1c23
inhibition (at 20 µM): 64% (active)
inhibition [1]: 63.9%

NC(=O)c1nsc(C(=O)N(c2cccc(F)c2)C(C(=O)NC2CCCC2)c2ccc(O)cc2)c1N (configuration not stated)
inhibition (at 20 µM): -1.3% (inactive)

O=C(N/N=C/c1ccc(-c2ccc(Cl)c(C(=O)O)c2)o1)c1cc2c(ccc3ccccc32)o1
inhibition (at 20 µM): 50.3% (active)

O=C(CCS(=O)(=O)c1ccc2c(c1)NC(=O)CO2)NCCc1ccc(Cl)cc1
inhibition (at 20 µM): 0.2% (inactive)

O=C(O)CCCN1C(=O)/C(=C\C(Cl)=C\c2ccccc2)SC1=S
inhibition (at 20 µM): 40.3% (inactive)

COc1ccc(-c2cc(-c3ccco3)[nH]c(=O)c2C#N)cc1OC
inhibition (at 20 µM): 40.7% (inactive)

O=C(/C=C/c1ccco1)c1ccc(NC(=O)C23CC4CC(CC(C4)C2)C3)cc1
inhibition (at 20 µM): 50.7% (active)

O=C(CCCSc1ccccc1)Nc1nc(-c2ccco2)c(-c2ccco2)s1
inhibition (at 20 µM): 58.7% (inactive)
inhibition [1]: 2.6%

O=C1N/C(=N\S(=O)(=O)Cc2ccccc2)S/C1=C/c1cccc([N+](=O)[O-])c1
inhibition (at 20 µM): 30.7% (inactive)

COC(=O)Nc1nnc(-c2ccccc2Cl)s1
inhibition (at 20 µM): -1.6% (inactive)

O=C(O)c1cccc(-n2cccc2C=C2C(=O)c3ccccc3C2=O)c1
inhibition (at 20 µM): 30.1% (inactive)

CCOC(=O)c1cc2c(=O)n3cccc(C)c3nc2n(C)c1=N
inhibition (at 20 µM): 59.9% (active)

CN(NC(=O)Nc1ccc(Cl)cc1)c1c(Cl)c(Cl)nn1C
inhibition (at 20 µM): -1.2% (inactive)

O=C(O)CCCN1C(=O)/C(=C\c2ccc(-c3nc4ccccc4s3)o2)SC1=S
inhibition (at 20 µM): 69.3% (active)

Nc1nnc(CC(=O)N/N=C\c2cc([N+](=O)[O-])ccc2O)s1
inhibition (at 20 µM): 15.7% (inactive)

CCOc1ccc(NC(=O)CN(C)C(=O)c2cccnc2SC)cc1OCC
inhibition (at 20 µM): 0.9% (inactive)

CC(C)(C)c1ccc(/C=C2\Oc3c(ccc(O)c3CN3CCN(CCO)CC3)C2=O)cc1
inhibition (at 20 µM): 17.8% (inactive)

Cn1cccc1CC(=O)N/N=C\c1ccccc1
inhibition (at 20 µM): -0.6% (inactive)

COc1cccc(-n2c(C)cc(/C=C3/C(=N)N4C(=NC3=O)SN=C4S(C)(=O)=O)c2C)c1
inhibition (at 20 µM): 148% (inactive)

O=[N+]([O-])c1nn(-c2ccc3c(c2)OCCO3)n(O)c1=NCc1ccc(F)cc1
inhibition (at 20 µM): -3.5% (inactive)

Cn1c(N=Nc2ccc(N3CCOCC3)cc2)[n+](C)c2ccccc21
inhibition (at 20 µM): -4.1% (inactive)

Cc1cc(-c2csc(NC(=O)c3ccc(C#N)cc3)n2)c(C)n1Cc1ccco1
inhibition (at 20 µM): 56.1% (active)

O=c1cc(O)c2sc(Nc3ccc(Cl)c(F)c3)nc2[nH]1
inhibition (at 20 µM): 46.9% (inactive)

N#Cc1c(N)sc2c1CCN(CCc1ccccc1)C2
inhibition (at 20 µM): 8.1% (inactive)

CCOC(=O)N1CCN(C(=O)c2cc3c(=O)n4cccc(C)c4nc3s2)CC1
inhibition (at 20 µM): 1.5% (inactive)

CCOC(=O)c1c(-c2ccccc2)csc1NC(=O)/C(C#N)=C/c1ccc(OC)c(OC)c1
inhibition (at 20 µM): 24.6% (inactive)

CCOc1cc(/C=C2\SC(=Nc3ccc(F)cc3)N(c3ccc(F)cc3)C2=O)ccc1OCC(=O)O
inhibition (at 20 µM): 41.5% (inactive)

O=C(O)c1ccc(-n2cccc2/C=C2/SC(=O)N(CC(=O)N3CCCC3)C2=O)cc1
inhibition (at 20 µM): 33.4% (inactive)

COCCSc1nnc(NC(=O)c2ccc(NC(=O)C(C)C)cc2)s1
inhibition (at 20 µM): 1.5% (inactive)

Cc1cc2ccccn2c1C(=O)c1ccc(N/N=C/c2ccc(C(=O)O)cc2)c([N+](=O)[O-])c1
inhibition (at 20 µM): 52.9% (active)

Cc1c(Cl)c(C(=O)NC2C3CC4CC(C3)CC2C4)nn1C (configuration not stated)
inhibition (at 20 µM): -1.2% (inactive)

Cn1c(=O)oc2cc(S(=O)(=O)NCc3ccc(F)cc3)ccc21
inhibition (at 20 µM): 8.5% (inactive)

CC(C)COc1ccc(S(=O)(=O)n2cc(F)c(=O)[nH]c2=O)cc1
inhibition (at 20 µM): 2.9% (inactive)

NC1=NC(=O)/C(=C\c2cc([N+](=O)[O-])ccc2Cl)S1
inhibition (at 20 µM): -3.5% (inactive)

CN(C)CCN(C(=O)/C=C/c1cccs1)c1nc2ccc(F)cc2s1
inhibition (at 20 µM): -3.5% (inactive)

O=C(N/N=C/c1ccccc1C(=O)O)c1cc(-c2ccc3c4c(cccc24)CC3)n[nH]1
inhibition (at 20 µM): 69.6% (active)

COc1cccc(-c2c(C(=O)N/N=C/c3cccnc3)nnn2-c2nonc2N)c1
inhibition (at 20 µM): -0.9% (inactive)

O=C(COc1ncnc2ccccc12)Nc1cccc([N+](=O)[O-])c1
inhibition (at 20 µM): 0.9% (inactive)

CCCCCc1ccc(-c2cn(Cc3ccc(C(=O)c4ccccc4)cc3)nn2)cc1
inhibition (at 20 µM): 1% (inactive)

CCSc1nnc(-c2sc3nnc(-c4ccccc4)c(-c4ccccc4)c3c2N)o1
inhibition (at 20 µM): 98.4% (active)

CCN1CC=C2C(C#N)=C(N)C(C#N)(C#N)[C@H](c3cccc(OC)c3OC)[C@H]2C1
inhibition (at 20 µM): 61.5% (active)

O=C(O)CS(=O)CC(=O)Nc1cccc(C(F)(F)F)c1 (configuration not stated)
inhibition (at 20 µM): 0.3% (inactive)

COc1cc2c(cc1NC(=S)NC(=O)/C=C/c1ccc(OC)c(OC)c1)oc1ccccc12
inhibition (at 20 µM): 1.2% (inactive)

O=C(Nc1nnc(C2CC2)s1)C1CC(=O)N(c2ccc3c(c2)OCCO3)C1 (configuration not stated)
inhibition (at 20 µM): 16.4% (inactive)

CN(CC(=O)Nc1ccc(C(N)=O)cc1)CC(=O)Nc1ccccc1Br
inhibition (at 20 µM): 0.7% (inactive)

CCCCc1ccc(S(=O)(=O)N2CCN(C(=O)c3ccco3)CC2)cc1
inhibition (at 20 µM): 2% (inactive)

Cc1cccc(C)c1NC(=O)C(Cl)=C(Cl)Cl
inhibition (at 20 µM): 0.7% (inactive)

CCCCC(=O)Nc1cccn2ncnc12
inhibition (at 20 µM): 0.2% (inactive)

Cc1sc2nc3c(SC(C)C(=O)O)cc(C(=O)c4ccccc4O)cn3c(=O)c2c1C (configuration not stated)
inhibition (at 20 µM): 20.4% (inactive)

COC(=O)c1ccc(C(=S)NCC2(N(C)C)CCCCC2)cc1
inhibition (at 20 µM): -0.5% (inactive)

O=C1/C(=C/C=C/c2ccco2)SC(=S)N1c1ccc(O)cc1
inhibition (at 20 µM): 55.7% (active)

CC(=O)NS(=O)(=O)c1ccc(N=c2ssc3c2-c2cc(C)c(C)cc2NC3(C)C)cc1
inhibition (at 20 µM): 51.7% (inactive)
inhibition [1]: 11.3%

Cc1cccc2c(N=O)c(O)[nH]c12
inhibition (at 20 µM): 17.9% (inactive)

COc1ccc(-c2cc(-c3ccco3)[nH]c(=O)c2C#N)cc1
inhibition (at 20 µM): 48.8% (inactive)

Nc1c(C(=O)N/N=C/c2ccc(F)cc2)oc2nc(-c3ccccc3)cc(-c3ccco3)c12
inhibition (at 20 µM): 44.8% (inactive)

O=S(=O)(c1ccccc1)N1CCN(c2nnc(-c3ccccc3)c3ccccc23)CC1
inhibition (at 20 µM): 0% (inactive)

Cc1cc(-c2csc(NC(=O)c3ccc(=O)[nH]c3)n2)c(C)n1Cc1ccccc1
inhibition (at 20 µM): 84.8% (inactive)
inhibition [1]: 2.3%

CC(C)c1ccc(C(=O)NCc2ccc(Cl)cc2)cc1
inhibition (at 20 µM): -2.4% (inactive)
